# Compounds with a hit are over-represented: about 6.2% of the library has one in this group of screens.
# MARV entry inh – inhibitors of Marburg virus binding or cell entry. Marburg virus pseudotyped entry inhibition, cell reporter. Potency, µM (titrated, usually from 37.8 µM), inactives show at the highest dose activity change, negative = inhibition, most hits filed as inhibitors. actives 1.8% (n = 300,000); calls by dose curve; tested in HEK293 cells; note: potency is the fitted concentration of half-maximal effect
# HCMV antiviral – human cytomegalovirus inhibition | HFF cells, HCMV-luciferase reporter, 72 h; hits give low values | activity change, negative = inhibition, % at 57.5 µM | actives 4.5% (n = 410,000) | AID 1259415; in the data active = activity change below about -60%; inconclusive = no clear call, values can overlap the other calls; inactive = above about -39%
#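 Cell-based, HFFs, 1000 cells/well, 16 h 37C; cpds in DMSO + HCMV-luc, MOI 1 PFU/cell; 72 h 37C; OneGlo luminescence after 5 min RT; norm. to buffer vs Salinomycin 10uM.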
# Lassa entry inh – inhibitors of Lassa virus binding or cell entry; Potency, µM (doses to about 37.9 µM), for the others: at the highest dose activity change, negative = inhibition, actives largely listed as inhibitors; actives 1.2% (n = 300,000); Lassa virus pseudotype entry inhibition, cell reporter; calls by dose curve; tested in HEK293 cells; note: potency is the fitted concentration of half-maximal effect; nearly all actives have a fitted effect of over 50% in size
# FMDV inh – blocks foot and mouth disease virus; FMDV antiviral cell-based qHTS; Potency, µM (top dose mostly 57.9 µM), without a hit: at the highest dose activity change, negative = inhibition, most hits filed as inhibitors; actives 1.2% (n = 410,000); AID 1159524; calls by dose curve; tested in HEK293T cells; note: read-out not given here; potency is the fitted concentration of half-maximal effect; nearly all actives have a fitted effect of over 45% in size
# * = called active by the depositor; u = inconclusive; x = not tested or not shown; [ ] = another dose, or the depositor's remark. % is set by controls: 0 for no effect and ±100 for the full control effect.
SMILES,MARV entry inh,HCMV antiviral,Lassa entry inh,FMDV inh
CC[C@H]1OC(c2ccccc2)[C@H](C)[C@H]2O[C@@H]2[C@@H]1C(=O)OC (stereo not given in full),-5.4%[14.2 µM],x,x,x
CC1CCN(c2ccc(NC(=O)c3ccc(Br)o3)cc2)CC1,u,58.0,10µM*,38.6%
C[C@H]1CN(C(=O)OC(C)(C)C)CCN1c1ccc(N2CC[C@@H](O)C2)c(C#N)c1,x,33.7,x,x
CCOc1cccc2sc(Nc3nc4ccc(NC(C)=O)cc4s3)nc12,10.3µM*,-89.6*,u,0.0%
Cc1ccc(C(=O)c2cn(Cc3cccc(F)c3)c3nc(C)ccc3c2=O)cc1,u,u,-2.8%[46.1 µM],-11.0%
CCN(CC)c1ccc(/C=N/NC(=O)c2cccc(S(=O)(=O)Nc3ccccc3OC)c2)cc1,x,-16.5,x,-12.4%
Cn1c(SCc2ccc(C(F)(F)F)cc2)nc2c([nH]c3ccccc32)c1=O,x,52.7,10.6%[46.1 µM],-17.5%
COC(=O)C1CCN(Cc2ccc3c(c2)CN(C(=O)C2CCCN(c4ccccn4)C2)CCO3)CC1 (stereo not given),x,x,x,-15.4%
Cc1cccc(Nc2nc(N)nc(CCl)n2)c1,u,-103.7*,u,14.8%
CCC(=O)N1c2ccc(S(=O)(=O)CCC(=O)N3CCN(c4ccc(F)cc4)CC3)cc2CC1C (stereo not given),4.9%[46.1 µM],-24.0,-23.2%[46.1 µM],u
Cc1ccc(C(=O)Nc2nnc(SCC(=O)N3CCCc4ccccc43)s2)cc1,u,-19.8,3.55µM*,u
Cc1ccnc(NC(=O)c2ccc(OCC3CCCO3)cc2)c1 (stereo not given),3.55µM*,3.5,6.31µM*,15.8µM*
CCc1ccc(OCC(=O)NC(NC(=S)Nc2ccccc2OC)C(Cl)(Cl)Cl)cc1 (stereo not given),-13.9%,-71.6*,-28.2%,-9.8%
O=C(Nc1nc(-c2cc3ccccc3oc2=O)cs1)c1ccco1,x,-62.7*,x,2.9%
CN(c1ccc(OCC(=O)N2CCCCC2)cc1)S(=O)(=O)c1cccs1,0.1%,-8.2,u,-11.6%
CCOc1ccc(NC(=O)c2nc(S(=O)(=O)Cc3ccccc3F)ncc2Cl)cc1,u,-99.9*,u,25.1µM*
CC1c2ccccc2SC(CCCN(C)C)c2ccccc21 (stereo not given),5.17µM*,-60.5*,u,u
CCOc1cc(C(=O)N(Cc2nc(-c3ccc(C)cc3)no2)C(C)C)cc(OCC)c1OCC,-5.6%[46.1 µM],-83.0*,23.9%[46.1 µM],u
CCC(CC)C(=O)Nc1c(C(=O)N2CCN(c3ccccc3F)CC2)oc2ccccc12,u,-18.6,u,17.9%
COc1ccc(/C=N/Nc2nc(-c3cccc(S(=O)(=O)N4CCCC4)c3)cs2)c(OC)c1,u,-65.0*,u,u
Cc1ccc(-c2csc(NC(=O)c3cccc(S(=O)(=O)N4CCN(C)CC4)c3)n2)cc1,-1.6%,16.1,-3.8%,12.6µM*
N/C(=N\OC(=O)c1ccc(Cl)cc1Cl)c1ccccn1,3.66µM*,-61.3*,5.17µM*,-54.5%
COc1ccc(CN(C)C(=O)CCc2ccc(S(=O)(=O)N3CCCCCC3)cc2)c(OC)c1,x,-12.8,x,0.0%
O=C(CN1C(=O)S/C(=C\c2ccc(F)cc2)C1=O)Nc1cccc(S(=O)(=O)NCc2ccco2)c1,6.0%[46.1 µM],-98.5*,-27.2%,25.7%
CCOCCCn1c(C)nc2c(c1=O)c1nc3ccccc3nc1n2CCC1=CCCCC1,10µM*,u,u,u
SMILES,MARV entry inh,HCMV antiviral,Lassa entry inh,FMDV inh
O=C1C(Cl)=C(NC(=O)c2ccccc2)C(=O)C(Cl)=C1NC(=O)c1ccccc1,u,u,u,28.2µM*
O=C(Nc1ccc(CN2CCOCC2)cc1)c1ccc(Cl)cc1,x,u,x,4.2%
Cc1nnc(NC(=O)CSc2ncnc3scc(-c4ccccc4)c23)s1,-4.4%,-15.5,-2.1%,-15.5%
Oc1cccc(-c2nc3ncccn3c2Nc2cccc(C(F)(F)F)c2)c1,10.1%[46.1 µM],4.8,-15.8%[46.1 µM],-2.2%
O=C(CSc1nc(Nc2ccccc2)nc(N2CCOCC2)n1)Nc1ccccc1Cl,u,u,4.61µM*,x
COc1ccc(-c2coc3c(C(=O)N4CCN(C)CC4)cccc23)c(C)c1,x,-27.9,x,-6.9%
C1CCC2(CC1)C1=C(CCCC1)Nc1nnnn12,-9.5%,-92.6*,-6.4%,-21.2%
C#CCN1C(C)=C(C(=O)OC)C(c2cccc([N+](=O)[O-])c2)C(C(=O)OCC)=C1C (stereo not given),14.1µM*,-29.3,u,-19.8%
CC1(C)CCC(=NNC(N)=S)CC1,u,-0.2,-1.7%,-5.5%
Cc1ccccc1C(=O)N1CCN(c2ccc(NC(=O)CSc3ccc(Cl)cc3)cc2)CC1,11.2µM*,-70.6*,u,u
CC(C)C[C@H]1CN([C@@H](Cc2ccccc2)CN2CCC[C@H]2CN2C(=O)C(=O)NC[C@@H]2Cc2ccc(O)cc2)C(=O)C(=O)N1CC1CCCCCC1,x,-86.9*,x,3.1%
CS(=O)(=O)N1CCC2(CC1)CN(c1ccc(-c3ccccc3)cc1)C2,x,x,x,-24.4%
COC(=O)c1cc(C)nc2c1c(=O)nc(SCc1cccc(C)c1)n2C1CC1,x,26.5,16.4%[46.1 µM],-21.2%
COc1ccccc1NC(=O)c1cc(-c2ccc(C)o2)nc2ccccc12,u,-71.5*,2.4%,-17.5%
O[C@H](c1ccc(F)cc1)[C@H](c1ccccc1)N1CCOCC1,9.5%,x,x,x
CCOC(=O)c1nnc(-c2ccccc2)nc1Oc1ccc(Cl)cc1,-17.0%,38.0,-9.9%,15.8µM*
COc1cc(=O)n2c(c1C(=O)N1CCc3ccccc3C1)CCN(Cc1ccc(CO)o1)CC2,x,x,x,3.3%
COc1ccc([C@@H]2[C@@H](C(=O)N3CCOCC3)CC(=O)N2C(=O)c2ccccc2)cc1,x,10.0,x,x
N#Cc1cccc(NC(=O)c2cc3c(s2)-c2ccc(Cl)cc2SC3)c1,28.7%[46.1 µM],u,1.8%[46.1 µM],u
COc1cccc(C2c3c(-c4ccccc4O)n[nH]c3C(=O)N2CCc2ccc(OC)c(OC)c2)c1 (stereo not given),7.08µM*,-25.7,u,-7.6%
CCc1nc(N2CCN(C(=S)NCCCOC)CC2)c2c3c(sc2n1)CCCC3,x,-63.6*,x,u
CC(C)(C)c1ccc(S(=O)(=O)N[C@H]2CC[C@@H](n3cc(C(=O)N4CCCC4)nn3)CC2)cc1,x,x,x,-20.1%
CC1(C(=O)Nc2cnc3ccccc3c2)CCN1C(=O)CCc1ccccc1 (stereo not given),x,-34.9,x,0.5%
Cn1cnc(S(=O)(=O)N2CCC(C(=O)NCc3ccccc3Cl)CC2)c1,x,-33.3,-0.4%[46.1 µM],4.8%
CCN(CC(=O)Nc1ccc(NC(C)=O)cc1)C(=O)/C=C/c1cn(-c2ccccc2)nc1-c1cccs1,-17.1%,-28.5,u,-0.9%
SMILES,MARV entry inh,HCMV antiviral,Lassa entry inh,FMDV inh
Cc1ccc(NC(=O)CCC(=O)N/N=C/c2ccc([N+](=O)[O-])o2)cc1C,x,u,x,-23.7%
COc1ccc(NC(=O)CC2C(=O)N(c3cccc(OC)c3)C(=O)N2Cc2ccc3c(c2)OCO3)cc1 (stereo not given),-26.9%[46.1 µM],-2.7,u,15.2%
O=C(N[C@@H](Cc1ccccc1)C(O)c1nc2ccccc2[nH]1)c1ccccn1 (stereo not given in full),x,1.8,x,x
CCOc1ccc(CN(C)c2nc(-c3cccnc3)nc3ccccc23)cc1OC,u,-17.8,x,25.1µM*
COc1ccc2nc(NC(=S)N(C)C)sc2c1,10µM*,u,u,-50.3%
COc1ccc(/C=C2\CCc3ccccc3C2=O)cc1O,11.2µM*,20.2,u,u
O=C(CN1C(=O)/C(=C/c2ccccc2)Sc2ccccc21)NCCCN1CCOCC1,x,-61.8*,x,-11.1%

# Screening data deposited in PubChem BioAssay by National Center for Advancing Translational Sciences (NCATS).
